Compound activity from PubChem.
Only some compounds are listed: those with a hit (about 6% of all), similar ones and a draw of the others.
D3 ag: qHTS of D3 Dopamine Receptor Agonist: qHTS. D(3) dopamine receptor (Homo sapiens), P35462. D3R DiscoveRx beta-arrestin cells, luminescence, 90 min. max activation, %. 410,000 compounds, 0.58% hits. AID 652048, 2013; in the data active means max activation above about 30%
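Agonist mode: compounds and dopamine controls were applied to plated cells for 90 min at 37 degrees C after an overnight attachment at 1500 cells/well. Luminescent read-out followed 30 - 60 minutes at room temperature with DiscoveRx detection reagent.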
D3 antag: qHTS of D3 Dopamine Receptor Antagonist: qHTS; D(3) dopamine receptor (Homo sapiens), P35462; D3R cells, DiscoveRx beta-arrestin luminescence, antagonist mode; hits give low values; max response, negative = inhibition, %; 360,000 compounds, 2.5% hits; in the data active means max response below about -50%
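Cells expressing the human receptor were seeded at 1500 cells/well, incubated overnight at 37 degrees C in 5% CO2, then exposed to library compounds with dopamine controls for 90 minutes at 37 degrees C before luminescent detection.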
D1 agonist: Allosteric Agonists of the Human D1 Dopamine Receptor: qHTS; D(1A) dopamine receptor (Homo sapiens), P21728; HEK293 T-REx D1 cells, calcium flux, agonist mode; activation, % at 2 µM; 360,000 compounds, 1% hits; AID 504660, 2011; in the data active means activation above about 30%
Target sequence (P21728 whole entry, looked up): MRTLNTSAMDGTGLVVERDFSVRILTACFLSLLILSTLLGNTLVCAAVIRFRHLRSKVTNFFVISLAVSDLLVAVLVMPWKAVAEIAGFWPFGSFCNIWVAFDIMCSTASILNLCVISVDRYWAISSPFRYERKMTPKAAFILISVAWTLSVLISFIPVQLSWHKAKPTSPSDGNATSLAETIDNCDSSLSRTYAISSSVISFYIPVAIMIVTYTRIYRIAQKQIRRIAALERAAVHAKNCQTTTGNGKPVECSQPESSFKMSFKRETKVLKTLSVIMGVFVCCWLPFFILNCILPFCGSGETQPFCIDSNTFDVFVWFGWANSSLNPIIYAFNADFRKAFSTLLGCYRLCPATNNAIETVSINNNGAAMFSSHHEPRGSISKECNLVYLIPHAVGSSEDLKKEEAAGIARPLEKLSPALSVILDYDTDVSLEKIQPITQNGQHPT
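Agonism was scored from calcium flux recorded over 180 s (1 read/s) after pintool compound addition, following a 10-cycle baseline. Cells were inducible force-coupled HEK293 TREx D1, plated overnight at 30 C and loaded with no-wash calcium dye.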
D1 potentiator: Potentiators of Human D1 Dopamine Receptor: qHTS; potentiation, % at 10 µM; D(1A) dopamine receptor (Homo sapiens), P21728; AID 504651, 2011; 360,000 compounds, 0.036% hits; HEK293 TREx D1 cells, calcium flux, dopamine EC20 potentiation; in the data active means potentiation above about 30%
D1 antagonist: Antagonist of Human D 1 Dopamine Receptor: qHTS; D(1A) dopamine receptor (Homo sapiens), P21728; HEK293 TREx D1 cells, calcium flux, dopamine EC80; hits give low values; activity change, negative = inhibition, % at 10 µM; 360,000 compounds, 3.2% hits; in the data active means activity change below about -30%
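Tetracycline-induced HEK293 Trex D1 cells, force-coupled to calcium, dye-loaded; compounds added and read 180 s, then EC80 dopamine added and calcium flux tracked kinetically another 180 s.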
Large screens that a line does not name were inactive; ! = not active in a repeat.

Cc1ccc(NC(=O)CCNS(=O)(=O)c2ccc3c(c2)CCN3C(=O)C2CC2)c(Cl)c1	none (no result: D3 antag)
COc1cccc(-c2cc(CC3(O)CCN(CCCc4ccccc4)CC3)on2)c1	D3 antag -95.8
COCCCNc1c2c3c(cccc3[nH]c1=O)C(=O)c1ccccc1-2	D1 agonist 809, D1 antagonist -53 (no result: D1 potentiator)
Cc1ccc(NC(=O)c2c(C)oc3ccc(O)c(CN4CCCCCC4)c23)cc1	none (no result: D3 antag)
COC(=O)c1[nH]c2ccc(C)cc2c1NS(=O)(=O)c1ccc(F)c(C)c1	D3 antag -51
Cc1ccc(-c2cn3nc(-c4ccccc4)c(-c4ccccc4)nc3n2)cc1	D1 agonist 43
CCOc1ccccc1NC(=S)N1CCCCCC1	D1 antagonist -37
CCc1ccc(CNC(=O)c2ccc(-n3c(C)cc4c3CCC(C)C4)cc2)cc1 (configuration not stated)	none (no result: D3 antag)
Cc1ccccc1OCCCC(=O)NCc1ccco1	D3 antag -123.2
CCOC(=O)N1CCN(CCC(=O)c2ccc(OC)cc2)CC1	D1 antagonist -35
O=c1c2cc(N3CCOCC3)ccc2[nH]c(=S)n1CCCN1CCN(c2ccccc2F)CC1	D1 antagonist -71 (no result: D3 ag, D3 antag)
Cc1ccc(NC(=O)N2CCN(Cc3ccc4c(c3)OCO4)CC2)cc1	D3 antag inconclusive
CCn1c(=O)n(CC2CCC(C(=O)NC(C)C)CC2)c(=O)c2sccc21 (configuration not stated)	none (no result: D3 antag)
Cc1cccc(CSC(=N)N)c1	none
CCN(CC)c1nc(N)c2c(N)n(-c3ccccc3C)c(=S)c(C#N)c2c1C#N	D3 antag -82
CC(=O)c1ccc(NC(=O)C2CCN(S(=O)(=O)c3ccc4c(c3)CCCN4C(=O)C3CCC3)CC2)cc1	none (no result: D3 antag)
Cc1ccccc1CN1C(=O)c2ccccc2Sc2ccc(C(=O)NC3CCCCC3)cc21	none (no result: D3 antag)
Cc1ccc(-n2ncc(C(=O)NCCc3c[nH]c4ccccc34)c2C2CCN(C(=O)OC(C)(C)C)CC2)cc1C	none (no result: D3 antag)
CCC(C)NC(=O)c1ccccc1NC(=O)CN1C(=O)c2cccc3cccc1c23 (configuration not stated)	none (no result: D3 antag)
O=C(CSc1nc2ccccc2n1Cc1ccccc1)N1CCN(c2ccc(F)cc2)CC1	none (no result: D3 antag)
CCCSc1ncc(Cl)c(C(=O)Nc2c(C(=O)Nc3ccc(C)cc3)oc3ccccc23)n1	none (no result: D3 antag)
CCOc1cc(CN2CCN(Cc3ccc(C)o3)C(CCO)C2)ccc1OC (configuration not stated)	none
CCOc1ccc(S(=O)(=O)Nc2cccc(OC)c2)c2cccnc12	none (no result: D3 antag)
O=c1[nH][nH]c(C(F)(F)F)c1C=Nc1cccc(Cl)c1	none
Cc1ccc(Cn2c(=O)c3ccccc3n3c(-c4ccccc4)nnc23)cc1	none (no result: D3 antag)
Cc1c(N2C(=O)CS/C2=N\N=C\c2ccc(Cl)cc2)c(=O)n(-c2ccccc2)n1C	none
NCCCC[C@H](NC(=O)[C@@H]1CCCN1C(=O)[C@@H]1CSSC[C@H](N)C(=O)N[C@@H](Cc2ccc(O)cc2)C(=O)N[C@@H](Cc2ccccc2)C(=O)N[C@@H](CCC(N)=O)C(=O)N[C@@H](CC(N)=O)C(=O)N1)C(=O)NCC(N)=O	none (no result: D3 antag, D1 agonist, D1 potentiator, D1 antagonist)
CSc1ccc(NC(=O)NCCCN2CCN(c3ccccc3F)CC2)cc1	D1 agonist 37.0, D1 antagonist -72.9
COc1ccc(-c2noc(CCC(=O)N3CCN(c4cccc(C(F)(F)F)c4)CC3)n2)cc1	none
COc1ccc(C2C=C(c3cccs3)Nc3nc(CCCO)nn32)cc1 (configuration not stated)	D1 agonist 64 (no result: D3 ag, D3 antag)
Cc1cc(C)c2c(=O)[nH]c(SCC(=O)NCc3ccccc3)nc2n1	none
Cc1ccc(CCNC(=O)c2cc(-c3ccccc3)n[nH]2)cc1	none (no result: D3 antag)
CO/N=C(\C(=O)N[C@@H]1C(=O)N2C(C(=O)O)=C(CSc3nc(=O)c(O)nn3C)CS[C@H]12)c1csc(N)n1	none (no result: D3 antag, D1 agonist, D1 potentiator, D1 antagonist)
COc1ccc(N2CCN(C(=O)c3cc4c(-c5ccccc5F)nn(C)c4s3)CC2)cc1	none (no result: D3 antag)
Cc1ccc(CN2CCN(C/C=C/c3ccc(F)cc3)CC2CCO)o1 (configuration not stated)	D3 antag -92.9
CCc1ccc(OCC(O)CN2CCN(c3ccccc3)CC2)cc1 (configuration not stated)	D3 ag 41!, D3 antag -57!
COc1cccc(C(=O)/C=C/Nc2ccc(S(=O)(=O)Nc3ccc(C(C)=O)cc3)cc2)c1	D1 antagonist -34
CC(C)Cn1c(C(C)NC(=O)Cc2ccccc2)nc2ccccc21 (configuration not stated)	none
N#C/C(=C/c1ccc(O)cc1)C(=O)NCc1ccc(Cl)cc1	D1 agonist 34
COc1ccc(-c2nc(CN3CCN(c4ccccc4OC)CC3)c(C)o2)cc1	D3 antag -71
CCCOC1(C(F)(F)F)NC(=O)N(c2ccc(Cl)cc2)C1=O (configuration not stated)	none (no result: D3 antag)
COc1ccc([C@H]2CC(=O)C=C(c3ccc(OC)c(OC)c3)C2)cc1	none
O=C1/C(=C/c2ccccc2)CCc2ccc(Cl)nc21	D3 antag -73.0 (no result: D1 agonist, D1 potentiator, D1 antagonist)
C[C@H](NC(=O)N1CCn2c1nc1ccccc12)C(=O)NC1CC1	D1 antagonist -85
Cc1cccc(/C=C(\C#N)c2nc3ccccc3c(=O)[nH]2)c1	D3 ag 34.1 (no result: D3 antag)
CCOC(=O)c1ccc(NC(=O)CN(C)S(=O)(=O)c2ccc(Br)s2)cc1	D1 antagonist -38.2
COc1ccc(OC2C(=O)N(Cc3ccc4c(c3)OCO4)C2c2sccc2C)cc1 (configuration not stated)	D3 ag 34.4
CC(C)(C)OC(=O)N1CCC(c2c(C(=O)N3CCN(c4ccccc4)CC3)cnn2-c2ccccc2)CC1	none (no result: D3 antag)
CC(C)CN1CCC(=O)N([C@H](CO)c2ccccc2)CC1	none
CCCCCOC(=O)C1=C(C)NC(=O)NC1c1ccccc1 (configuration not stated)	D1 antagonist -35.9
CCCCN1CCc2c([nH]c3ccccc23)C1=O	none
CC(C)CN(C(=O)CN1CCN(S(=O)(=O)c2ccc3ccccc3c2)CC1)c1c(N)n(CC(C)C)c(=O)[nH]c1=O	D1 antagonist -88
COc1cc(/C=C2\S/C(=N/S(=O)(=O)c3ccccc3)NC2=O)c([N+](=O)[O-])cc1OC	D3 antag -88
Cc1ccc(OCc2cc(C(=O)N(C)CC3CCOCC3)no2)cc1C	D1 agonist 56
CCC1Oc2ccccc2N(CC(=O)NCCC2=CCCCC2)C1=O (configuration not stated)	D1 antagonist -34
Cn1cc(C=C2C(=O)OC3(CCCCC3)OC2=O)c2ccccc21	D1 antagonist -30
CCNCc1ccc(OCc2cccs2)c(OCC)c1	none
COc1ccccc1N1CCN(C(=O)c2cc3c(=O)n(Cc4ccco4)ccc3nc2C)CC1	none (no result: D3 antag)
COc1cc(/C=C/C(=O)OC2CC3CCC2(C)C3(C)C)ccc1O (configuration not stated)	D3 antag -50.5
